Test results published in the supplement of paper PMC6555819.

Each sequence was assayed on VDR:RXRa (NR concentration 270 nM, RXRa partner concentration 90 nM) (assay: PBM binding z-score (relative to random genomic background probes); higher = stronger binding; sequences stand for … in GC…GCGATTGACAGCGTAGAATGAAGG).
Description: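 Protein-binding microarray (Agilent 4x180K custom design, double-stranded 60-nt probes: 5' GC cap, 34-nt variable region, 24-nt constant primer region; full probe sequence given). Purified or IVT nuclear receptor:RXRα heterodimers (3:1 NR:RXRα, mostly 270:90 nM) or homodimers were incubated for 1 h in PBS with 2% milk and no ligand, then detected with Alexa488 antibodies. Fluorescence from o1-orientation probes (~5 replicates averaged) was converted to z-scores against 500 random hg19 background probes. Variable regions are seed direct-repeat (DR0–DR5) sites, all their single-nucleotide variants and half-site ablations.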
For ATATGTAGGTTAGCTGGGGTCATTCACACTAGGC, the PBM binding z-score was 6.32.
TCGTGTAGGTTACGGGGGCATTCAGGGATGAAGA was tested, and the PBM binding z-score was 4.42.
Work on ATATGTAGGTTATCGGGTCATACAGTTTGCGCAT yielded a PBM binding z-score of 5.13.
In the case of CGAACGAGGTCACCAGGACAGTGAAGAGGTTGGA, the PBM binding z-score is reported as 5.65.
Work on TAGCCGAGGTCATTCAGGGGCCAGTATAGAAAGC yielded a PBM binding z-score of 5.89.
Work on CCTTACGGGTAACGAGGTTATAGCACGACGAGCG yielded a PBM binding z-score of 1.38.
In the case of TCGAGTAGGTCACGGGGGCATTCAGGGATGAAGA, the PBM binding z-score is reported as 5.82.
Sequence CCTAGTTGGTCAAGGTCACATACGCTATAGGTAC has a PBM binding z-score of 4.04.
Sequence ATCGAAAGGTCGAAGGTGCGTATACCCACCCGAA has a PBM binding z-score of 2.58.
ATATGTAGGTTGGGGTCATTCAGAAAGTAGGGAA gave a PBM binding z-score of 6.03.
CGCACTAGGTCATCCAGGACAGTGAATACATTGA was tested, and the PBM binding z-score was 4.38.
For TAGCCTAGGTCATGGGCCAGTGTACCACGCGAAC, the PBM binding z-score was 2.18.
In the case of CCTAGTGGGCCAAGGTCATTGATCAGTCAAAGCA, the PBM binding z-score is reported as 3.33.
In the case of TCTATTAGTTGATTAGGGCAACCGAAACAGCGGA, the PBM binding z-score is reported as 0.711.
Sequence CGTCAAAGTTCAACTGAGGTAACGTAAAGCACGC has a PBM binding z-score of 5.16.
TCTCGGAGGACACAAAGGTCAGAGCTTTCCAGAG was tested, and the PBM binding z-score was 3.68.
Sequence CTATGTAGGTTAGGGGGGTCATTCAGTTTGAAAG has a PBM binding z-score of 7.68.
For ATCGAAAGGTCAAAGGTGAGTATACCCACCCGAA, the PBM binding z-score was 6.2.
CGAACTAGGTCAAAGGACATTGAAAGGCGACGTA was tested, and the PBM binding z-score was 1.88.
CCAGACAGGTGAGAAGGTAACTCAGCCTCGATTA was tested, and the PBM binding z-score was 0.116.
With AATACAAGGTCATCGTAGGCCAGAGTACGCACAG the PBM binding z-score was 5.17.
CCAACTAGGTCAAAGGACAGTGAAAGGCGACGTA was tested, and the PBM binding z-score was 1.45.
Sequence TATCAAAGTTCAAAGGTAACGTAAGTATCCACAC has a PBM binding z-score of 5.28.
For GCATATAGGTAATACAAGGTCAAAGTCCGATTGT, the PBM binding z-score was 4.39.
In the case of TGTCAACGTTCAAAGGTAACGTAAGTATCCACAC, the PBM binding z-score is reported as 0.617.
Work on TGTCAAAGTTCAAAGGTTACGTAAGTATCCACAC yielded a PBM binding z-score of 6.4.
In the case of CCTACTGGGTCACGAAAGGTCATTGATTCAGTGA, the PBM binding z-score is reported as 6.48.
AGTCAAAGTTCATCTAGGTAACATAAGATATGCT gave a PBM binding z-score of 5.33.
With ATCGAAAGGTCCAAGGTGAGTATACCCACCCGAA the PBM binding z-score was 0.423.
Sequence ATATGTAGTTTATCGGGTCATTCAGTTTGCGCAT has a PBM binding z-score of 5.19.
GATACAGGGTCGGCTAGAGGCCAGAGTATGGAAA showed a PBM binding z-score of 0.547.
With ACGCGGAGGACAAAGGTCAGAGCTACGCCAGTGA the PBM binding z-score was 3.14.
In the case of CCTCGGAGGACAGAAGGTCAAAGCTGTCCGCTTT, the PBM binding z-score is reported as 2.84.
CGTCAAAGGTCAAGGTAACGTAACAGAAAGCAGC showed a PBM binding z-score of 5.13.
With CGAACTAGGTCAAGGACAGTAAATCTCCGCACGC the PBM binding z-score was 1.33.
CCTACTGGTCCAAGGTCATTGATCAGTCAAAGCA was tested, and the PBM binding z-score was 3.79.
CTCGAAAGGTCATGCTCAGGTGAGTATACCAAAC was tested, and the PBM binding z-score was 5.69.
In the case of CCGACTGGGGCAAGGTCACCATAACGCACAGCCA, the PBM binding z-score is reported as 3.26.
In the case of GATATAGGGTCAGCTAGAGGCCAGAGTATGGAAA, the PBM binding z-score is reported as 3.42.
Sequence TTGCCTAGGTCATTGGGCCAGTATAGTACGCATC has a PBM binding z-score of 2.27.
